This passage reports binding signal results from article PMC12136788.

To fix the notation:
T1: UNK ZnF1-6 (called full-length) (human, UniProt Q9C0B0 30-357)
T1 sequence: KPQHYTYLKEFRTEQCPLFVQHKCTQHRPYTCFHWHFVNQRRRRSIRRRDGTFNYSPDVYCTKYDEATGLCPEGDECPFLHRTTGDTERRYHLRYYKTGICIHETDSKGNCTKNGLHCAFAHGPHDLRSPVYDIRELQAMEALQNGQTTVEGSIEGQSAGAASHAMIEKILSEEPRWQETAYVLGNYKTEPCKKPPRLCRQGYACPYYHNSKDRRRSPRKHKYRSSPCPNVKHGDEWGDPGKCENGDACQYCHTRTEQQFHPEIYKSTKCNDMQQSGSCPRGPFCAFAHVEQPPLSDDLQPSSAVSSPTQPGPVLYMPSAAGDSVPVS

B1: chr4:150908776:150908877:-|CDS|ENSG00000198589|msi1|FALSE|bound_elsewhere (ssRNA)
RNA: GGGAGUUCUACAGUCCGACGAUCGUUGAUUUGUACUUAGAUUCUCUUUGUGGCAUACUAUUUAACUGUUUUUAAUUAAUUCUUAGGGUACAUUUAAAUUCAAAGCAGAAAGCGACCUUUUCCUUGCUGAGCAUCACAAACUUUCAACAGAGGAUUGAGCAUCA
B2: chr2:150470103:150470218:-|CDS|ENSG00000115963|unk|total|mutant (ssRNA)
RNA: GGGAGUUCUACAGUCCGACGAUCAUGGCCAAACAGAUUGGAGCAGCUACUUAUAUCGAAUGCUCAGCUUUACAGUCGGAAAACCGCGUCAGAGACAUUUUUCACGUUGCCACCUUGGCAUGUGUAAAUAAGACAAAUAAAAACCAACAGAGGAUUGAGCAUCA
B3: chr3:120396629:120396730:-|3pUTR|ENSG00000163430|msi1|FALSE|unique (ssRNA)
RNA: GGGAGUUCUACAGUCCGACGAUCGCCUUCAUUUCUAGGAGUGCUUUAAGAGAAACUGUAAAUGGUGCUCUGGGGCUGGAGGCUAGUAAGGAAACUGCAUCACGAUUGAAAGAGGAACAGACCCAAAUCUGAACCUCUUUUGAGCAACAGAGGAUUGAGCAUCA
B4: chr14:100883672:100883793:-|CDS|ENSG00000254656|unk|FALSE|unique (ssRNA)
RNA: GGGAGUUCUACAGUCCGACGAUCUCUAUUCCGGGUCCCUCAGCCGGAUUCCCUAGACAGUCUGAUUGUGCUCAUCCUGCAAAUAGAAGAGAAGCUGGCAGAGAGAAGAGCUAUGCUCAGGCUGCCCCCCGAGGCCCGCCCCCGCAACAGAGGAUUGAGCAUCA
B5: ENSG00000103657:stop:overlap|stop_codon|ENSG00000103657|stop_codon|NA|stop_codon (ssRNA)
RNA: GGGAGUUCUACAGUCCGACGAUCAGUUUUCUGUUGCUUUGACCAAAGAUGGUCAUGUGUAUACCUUUGGUCAAGGUGGUGAGUAGUCACUAUGACCUCCUUUCAGUAUAGAUAAUUUUCCACUUCUCUUUCAUGUGCUUUAUUCAACAGAGGAUUGAGCAUCA
B6: chr8:23842440:23842541:-|3pUTR|ENSG00000159167|msi1|FALSE|unique (ssRNA)
RNA: GGGAGUUCUACAGUCCGACGAUCCCAAUGCGACAAGUAGUUCAUGAGUAUUCCUAGCAAAUUUCUCUCUUUCUUCAGUUCAGUAGAUUUCCUUUUUUCUUUUCUUUUUUUUUUUUUUUUUUUUUGGCUGUGACCUCUUCAAACCAACAGAGGAUUGAGCAUCA
B7: chr8:23842440:23842541:-|3pUTR|ENSG00000159167|msi1|total|mutant (ssRNA)
RNA: B6 RNA with U37C, A38C, U54C, A55C, U83C, A84C
B8: chr19:582815:582998:+|CDS_3pUTR|ENSG00000172270|msi1_unk|total|mutant (ssRNA)
RNA: GGGAGUUCUACAGUCCGACGAUCUCAUACACUUCCUUCUUUUUUAAAAAAGUUGGGUUUUCUCCAUUCAGGAUUCUGUUCCUCCGGUUUUUUUCCUUCUGAAGUGUUUCACGAGAGCCCGGGAGCUGCUGCCCUGCGGCCCCGCAACAGAGGAUUGAGCAUCA
B9: ENSG00000165868:stop:overlap|stop_codon|ENSG00000165868|stop_codon|NA|stop_codon (ssRNA)
RNA: GGGAGUUCUACAGUCCGACGAUCAGCAGCCGGCCAAGCAGUUCAUGAGACAAGCUGCCUACCAGGCGGACCCUAUGGAUCUUUAGGAGUAGAUUAUGAGUUCGAAAAACUUCUGUAUAAAAUAUUUGGAGAGGAUUUUAUUGACAACAGAGGAUUGAGCAUCA
B10: ENSG00000124766:be:win_601|CDS|ENSG00000124766|bound_else_gene|NA|bound_elsewhere_windowed (ssRNA)
RNA: GGGAGUUCUACAGUCCGACGAUCUCCAAAGUGGCGGGCGGCGCGGGCGGUGGGGUUAGCAAACCGCACGCCAAGCUCAUCCUGGCAGGCGGCGGCGGCGGCGGGAAAGCAGCGGCUGCCGCCGCCGCCUCCUUCGCCGCCGAACAACAGAGGAUUGAGCAUCA
B11: chr7:6403584:6403671:+|3pUTR|ENSG00000136238|msi1_unk|FALSE|overlapping (ssRNA)
RNA: GGGAGUUCUACAGUCCGACGAUCUUUUCUAGUAACUAGGUGUAAAAAUCAUGUGUUGCAGCUUUAUAGUUUUUAAAAUAUUUUAGAUAAUUCUUAAACUAUGAACCUUCUUAACAUCACUGUCUUGCCAGAUUACCGACACUGCAACAGAGGAUUGAGCAUCA
B12: chr2:48379045:48379146:+|3pUTR|ENSG00000170802|unk|FALSE|unique (ssRNA)
RNA: GGGAGUUCUACAGUCCGACGAUCCCUUAUCCUCUUUUCUGAUGUAGCAUAAAAAUUGUCCCGGUUUGAGUUAUAACUGCCAGUAGAUGACCAGUCACAAGUGAACCACUUCUCAGUUGCCAAUCUUUGCUCAUAUUAAAAACACAACAGAGGAUUGAGCAUCA
B13: ENSG00000136451:be:win_2551|3pUTR|ENSG00000136451|bound_else_gene|NA|bound_elsewhere_windowed (ssRNA)
RNA: GGGAGUUCUACAGUCCGACGAUCUCACUAGAGUUUAUGUCUUAUAUUAAAUUGUAUACAGUUUUUAUUCUAACCACUAACUAGGUAGUGUAUGCCCCUUCAGAACAUGCAGAGUGUAUCUUUUUUUAAAUUUCUCCUUCCGUUCAACAGAGGAUUGAGCAUCA
B14: ENSG00000136451:be:win_2501|3pUTR|ENSG00000136451|bound_else_gene|NA|bound_elsewhere_windowed (ssRNA)
RNA: GGGAGUUCUACAGUCCGACGAUCUCCCAAUCAGAGCCUGUUGAUAUUACAACAGGGACAGAUGUGUUAGUUGCUCACUAGAGUUUAUGUCUUAUAUUAAAUUGUAUACAGUUUUUAUUCUAACCACUAACUAGGUAGUGUAUGCAACAGAGGAUUGAGCAUCA
B15: chr12:76028505:76028606:-|3pUTR|ENSG00000139289|msi1|FALSE|unique (ssRNA)
RNA: GGGAGUUCUACAGUCCGACGAUCAAGUCUUGGUCAGUAUUUUUCCAGCAUUUAAAUUGAAACGGUCAGUAUUAGACCACUGCUAGGUUAUGUAGUCAAGAAAUAAAAAUAGAAUUACAUGCUACAGAUGUCUUUAUUCUCCUUCAACAGAGGAUUGAGCAUCA
B16: chr3:160434497:160434598:+|3pUTR|ENSG00000113810|msi1|FALSE|bound_elsewhere (ssRNA)
RNA: GGGAGUUCUACAGUCCGACGAUCUUUAUGAUAGGUUUAUCCGGGUACUAAAUGCAUUUCAACUUGAUAGUUUCAACUUAUGAUAGGUUUACCAGGAUGUAGUCCCACUGUUGAGGAGCAUCUAUUUAGGGGUUAAUUACUUUACAACAGAGGAUUGAGCAUCA

Positions count from the first letter of the chain named. In all, about 5,800 sequences were measured (“enrichment r”: median about 0.68, highest 2% from about 11 on). Only a selection was taken, and the highest values are over-represented in it overall.

The assay addresses T1, UNK ZnF1-6 (called full-length). As to the kind of experiment: nsRBNS (natural sequence RNA bind-n-seq); RBNS binding buffer (assumed for nsRBNS): 25 mM Tris pH 7.5, 150 mM KCl, 3 mM MgCl2, 0.01% Triton X-100, 500 ug/ml BSA, 20 U/ml SUPERase-In, 4 C; UNK is unkempt and MSI1 is Musashi-1; names of the RNAs are library labels; protein concentration not given here; high values mean tight binding.
Turning to B1, the binding signal was 3.69 enrichment R.

As for B2, the binding signal is 0.384 enrichment R.

In turn, B3 showed a binding signal of 0.489 enrichment R.

For B4, the binding signal came to 0.977 enrichment R.

Take B5: the binding signal came out at 0.846 enrichment R.

B6 displayed a binding signal of 28.9 enrichment R.

Molecule B7 yielded a binding signal of 3.66 enrichment R.

B8 had a binding signal of 0.504 enrichment R.

B9 had a binding signal of 0.728 enrichment R.

B10: the binding signal came to 0.449 enrichment R.

Turning to B11, the binding signal was 3.16 enrichment R.

For B12, the binding signal stood at 0.685 enrichment R.

Take B13: the binding signal is 11.6 enrichment R.

Turning to B14, the binding signal worked out at 12.3 enrichment R.

Consider B15, for which the binding signal was 0.83 enrichment R.

Molecule B16 registered a binding signal of 2.3 enrichment R.
